Bioassay records: PubChem, National Center for Advancing Translational Sciences (NCATS)
Sampled rows, rich in hits. Any-hit rate of the full collection: about 4.2%.
D1 antag: antagonists of human D1 dopamine receptor. 360,000 compounds, 3.2% hits. HEK293 TREx D1 cells, calcium flux, dopamine EC80; stronger effect = lower value. activity change, negative = inhibition, % at 10 µM; in the data active = activity change below about -30%; note: % is set by controls: 0 for no effect and ±100 for the full control effect
Target sequence (P21728 whole entry, looked up): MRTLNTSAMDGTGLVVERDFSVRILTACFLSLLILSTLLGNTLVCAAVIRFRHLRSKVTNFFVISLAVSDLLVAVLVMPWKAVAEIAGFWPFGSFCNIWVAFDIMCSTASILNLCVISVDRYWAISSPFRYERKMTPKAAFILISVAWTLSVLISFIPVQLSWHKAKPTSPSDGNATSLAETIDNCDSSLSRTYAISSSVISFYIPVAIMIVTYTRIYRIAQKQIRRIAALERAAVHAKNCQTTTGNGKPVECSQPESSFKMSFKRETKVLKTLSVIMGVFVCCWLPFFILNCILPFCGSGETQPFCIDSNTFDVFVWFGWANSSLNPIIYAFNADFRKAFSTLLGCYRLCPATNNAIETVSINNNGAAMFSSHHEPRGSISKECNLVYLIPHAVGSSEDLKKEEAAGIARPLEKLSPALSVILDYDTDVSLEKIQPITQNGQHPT
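Cells carrying a force-coupled, tetracycline-inducible human D1 receptor report calcium flux. Each well gets a 10 s baseline, compound with 180 s monitoring, then an EC80 dopamine stimulus with a second 180 s kinetic read.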
D1 agonist: agonists of human D1 dopamine receptor; 360,000 compounds, 1% hits; P21728; HEK293 T-REx D1 cells, calcium flux, agonist mode; activation, % at 2 µM; in the data active = activation above about 30%; note: 0% is about no effect
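Tetracycline-induced HEK293 TREx D1 cells, force-coupled to calcium signalling, were dye-loaded with a no-wash calcium kit. Compound was pin-added after a 10 s baseline. Fluorescence was read kinetically at 1 cycle/s for 180 s, with calcium rises flagged as agonism.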
TRPV1 agonist: human TRPV1 agonism | AID 540275 | TRPV1-expressing cells, Fluo-8 calcium influx, agonist mode | Q8NER1 | 320,000 compounds, 0.19% hits | activation, % at 8.33 µM; in the data active = activation above about 80%; inconclusive = between about 30% and that limit; note: 0% is about no effect
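Cells expressing TRPV1 were dye-loaded with Fluo-8 and read kinetically: 10 s baseline, 3 min after compound (agonist portion), then 2 min after EC20 capsaicin (allosteric enhancer portion). Calcium-bound dye fluorescence at 480/520 nm.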
D1 potentiator: human D1 dopamine receptor positive modulation | P21728 | HEK293 TREx D1 cells, calcium flux, dopamine EC20 potentiation | potentiation, % at 10 µM | 360,000 compounds, 0.036% hits | AID 504651; in the data active = potentiation above about 30%; note: 0% is about no effect
TRPV1 PAM: enhances activation of the human vanilloid receptor TRPV1 | Q8NER1 | TRPV1-expressing cells, Fluo-8 calcium influx, capsaicin EC20 potentiation | potentiation, % at 8.33 µM | 320,000 compounds, 0.02% hits | AID 540277; in the data active = potentiation above about 80%; inconclusive = between about 30% and that limit; note: 0% is about no effect
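Cells expressing TRPV1 were dye-loaded with Fluo-8 and read kinetically: 10 s baseline, 3 min after compound (agonist portion), then 2 min after EC20 capsaicin (allosteric enhancer portion). Calcium-bound dye fluorescence at 480/520 nm.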
Starred values were filed as active, the others as inactive.

For CCCCc1nn(-c2cc(Cl)ccc2OC)c2c1C(=O)CC(C)(C)C2 the results were D1 antag 13.4, D1 agonist 6.3, TRPV1 agonist -1.9, D1 potentiator -4.2 and TRPV1 PAM -20.1.
CC(C)(C)NC(=O)c1cccc(NC(=O)CSc2ccc(Cl)cc2)c1 was read as D1 antag -59.2*, D1 agonist 10.4, TRPV1 agonist 1.0, D1 potentiator -11.2 and TRPV1 PAM 5.5.
Screening O=C(COC(=O)C1CCC(N2C(=O)C3C4CCC(C4)C3C2=O)CC1)c1ccc(F)cc1 (stereo not given) returned D1 antag -34.6*, D1 agonist 11.9, TRPV1 agonist 23.5, D1 potentiator -8.6 and TRPV1 PAM -14.9.
For O=S(=O)(c1ccc(Cl)cc1)c1nnn2c1nc(NCc1cccs1)c1sccc12 the results were D1 antag -22.3, D1 agonist 1.5 and D1 potentiator -4.2.
O=C(O)c1ccc(S(=O)(=O)N[C@@H](Cc2ccc(O)cc2)C(=O)O)cc1 was read as D1 antag -11.3, D1 agonist 3.8 and D1 potentiator -1.6.
`O=C(CNS(=O)(=O)c1ccc(F)cc1)N1CCN(c2ccc(F)cc2)CC1` gave D1 antag -1.5, D1 agonist 5.7, TRPV1 agonist -6.1, D1 potentiator -4.2 and TRPV1 PAM -10.6.
`Cc1cc(N2CCN(c3ccc(F)cc3)CC2)n2cnnc2n1` gave D1 antag -2.8, D1 agonist 2.8 and D1 potentiator -0.1.
CC(CCc1ccccc1)NS(=O)(=O)c1ccccc1 (stereo not given) was read as D1 antag -36.7*, D1 agonist 7.4, TRPV1 agonist 16.5, D1 potentiator -2.8 and TRPV1 PAM -14.6.
Screening Cc1ccc(Nc2nc(-c3cccnc3)nc3ccccc23)cc1 returned D1 antag -12.9, D1 agonist 2.4, TRPV1 agonist 95.1*, D1 potentiator -1.6 and TRPV1 PAM 2.9.
Cc1cccc(N2CCN(C(=O)c3cc4c(=O)n(C)c5ccccc5c4s3)CC2)c1C was read as D1 antag 3.3, D1 agonist 2.5 and D1 potentiator 0.2.
For Cc1ccc2c(Sc3ccccc3)c(C(=O)NCc3ccccc3F)[nH]c2c1 the results were D1 antag -43.9*, D1 agonist 0.6 and D1 potentiator -0.9.
For Cn1c(=O)[nH]c(=O)c2c1nc1n2CCN1Cc1ccccc1 the results were D1 antag -60.9*, D1 agonist 2.8, TRPV1 agonist 1.3, D1 potentiator -7.3 and TRPV1 PAM -12.1.
Screening O=C(NCc1ccc2c(c1)OCO2)c1nc(S(=O)(=O)Cc2ccccc2)ncc1Cl returned D1 antag -27.7, D1 agonist 0.8, TRPV1 agonist -2.7, D1 potentiator -5.4 and TRPV1 PAM 6.1.
For O=C(O)CCc1ccc(-c2ccccc2)n1CC(=O)Nc1ccccc1C(F)(F)F the results were D1 antag -11.4, D1 agonist 3.9 and D1 potentiator -0.7.
Screening COc1ccc(C(=O)CCC(=O)N2CCN(c3cccc(Cl)c3)CC2)cc1 returned D1 antag -32.9*, D1 agonist 11.6, TRPV1 agonist 28.2, D1 potentiator -3.8 and TRPV1 PAM -22.2.
Screening CCN(CC)S(=O)(=O)c1nnc(NC(=O)c2ccccc2Cl)s1 returned D1 antag -5.8, D1 agonist 0.9 and D1 potentiator -0.6.
Screening Cc1ccc(NC(=O)Cc2ccc(-n3c(C)nc4cccnc43)cc2)cc1C returned D1 antag 0.8, D1 agonist -0.4 and D1 potentiator -1.0.
Screening Cc1cc2ccccc2n1-c1ccc(C(=O)N2CCCCC2)s1 returned D1 antag 3.9, D1 agonist 5.5 and D1 potentiator 0.8.
Screening O=C(CCNC(=O)c1ccco1)Nc1cccc(Br)c1 returned D1 antag -30.3*, D1 agonist 2.5, TRPV1 agonist 1.7, D1 potentiator -2.5 and TRPV1 PAM 1.5.
Screening O=C(COC(=O)/C=C/c1ccc(C(F)(F)F)cc1)NCc1ccco1 returned D1 antag -30.7*, D1 agonist 6.5, TRPV1 agonist 1.4, D1 potentiator -7.5 and TRPV1 PAM 0.3.
